# From PubChem BioAssay
# Pf Dd2 inh – inhibitors of Plasmodium falciparum Dd2 growth; P. falciparum Dd2 growth, SYBR Green, 72 h; AID 1347417; 120,000 tested, 4.3% active; Potency, µM (titrated, usually from 28.9 µM), usual class: inhibitors; active = well fitted inhibition curve with a large enough effect; note: nearly all actives have a fitted effect of over 65% in size
#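 Readout: SYBR Green fluorescence, 485 nm excitation, 535 nm emission, after ~16 h lysis at 37C. Before that, Dd2-infected red cells (2.5% hematocrit) grew 72 h with compound, 29 uM top final concentration.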
# Hits are given with their value; . = inactive; [ ] = dose if it differs, or a comment. This excerpt belongs to a sample that is enriched for hits.
SMILES,Pf Dd2 inh
COc1ccc(C(=O)NCc2nnc3ccc(-c4ccc(F)cc4)nn23)c(OC)n1,.
O=[S+]1([O-])NCC2(CCN(Cc3cncs3)CC2)Nc2ccccc21,.
Fc1ccccc1-c1cc2c(ccn2Cc2ccncc2)c(N2CCOCC2)n1,.
CCCc1ccc(S(=O)(=O)N(C)CC2CCOCC2)cc1,.
COc1ccc(-c2nc3sc(CCNC(=O)c4ccc(Br)o4)c(C)n3n2)cc1,8.9µM
Cc1n[nH]c(C)c1CN1CCC2(CC1)CCN(C1CCOCC1)CC2CO (stereo unspecified),.
Cc1oc2ccn(Cc3ccc(F)cc3)c(=O)c2c1C(=O)N1CCN(c2ccccn2)CC1,.
Cc1cc(C(=O)N2CC3CC(C2)[C@H]2CCCC(=O)N2C3)no1 (stereo partly specified),.
CN1C(=O)CO[C@H](c2ccc(NC(=O)c3cccnc3)cc2)[C@H]1CO,.
CCOC(=O)c1[nH]c(C)c(CCC(=O)N2CCN(c3cccc(OC)c3)CC2)c1C,4µM
O=C(c1cccc2[nH]ccc12)N1CCC(n2cc(-c3nc(-c4ccccc4)no3)nn2)CC1,.
O=C1NC2(CCCN([S+](=O)([O-])c3cccc(C(F)(F)F)c3)C2)COc2ccccc21 (stereo unspecified),.
CNC(=O)C(C)(C)N1CCC[C@H]1C(=O)N[C@@H](CO)CC(C)C,.
OC1(c2csc(CN3CCc4ccccc4C3)n2)CCN(C2CCC2)CC1,10µM
CCCC1(CO)CCCN(Cc2nnc(-c3cccc(F)c3)o2)C1 (stereo unspecified),.
CC(C)(C)OC(=O)N1CCC(c2c(C(=O)NCc3ccccc3)cnn2-c2cccc(F)c2)CC1,10µM
COc1ccc(-c2cc(N3CCC(NC(=O)c4ccc(C)c(C)c4)CC3)n[nH]2)cc1,.
O=C(c1ccccc1OCC1CCCN(Cc2cccs2)C1)N1CCCC1 (stereo unspecified),.
CCc1cccc2c(C(CC(=O)NCCOC)c3ccc(OC)cc3OC)c[nH]c12 (stereo unspecified),.
COc1ccccc1CC(=O)N1CCCc2ncc(C(=O)N3CCCC[C@@H]3c3ccccc3)cc21,11µM
COc1ccccc1Nc1ncc2c(n1)CCN(Cc1cc(F)cc(F)c1)C2,.
COc1cccc(-c2ccc3c(N)c(C(=O)Nc4ccc(Cl)cc4F)sc3n2)c1,.
O=C(c1cccc(N2CCCC2=O)c1)N1CCCC(O)(CN2CCCC2)C1 (stereo unspecified),.
CCN(C(=O)CSc1nc(-c2ccc(C(C)C)cc2)no1)c1cccc(C)c1,0.89µM
Cc1nn2c(c1-c1ccccc1C(N)=O)N(C(=O)Cc1cccc(F)c1)CCC2,.
SMILES,Pf Dd2 inh
COc1ccc(OC)c(CNC(=O)c2c(C)oc3ncn(CC(C)C)c(=O)c23)c1,10µM
CC1(C)CN(Cc2cn(Cc3ccccc3)nc2-c2cc3ccccc3o2)CCO1,8.91µM
COc1ccc(CN2CCNc3cnc(OCc4cccnc4)cc3C2)cc1O,.
O=C(Cc1ccc(N(Cc2ccc(F)cc2)C(=O)c2ccco2)cc1)NCCc1ccccc1,.
CN(CCc1ccccn1)C(=O)CCC[C@@H]1[C@H]2CCCN3CCC[C@@H](CN1C(=O)c1cccnc1)[C@@H]23,.
Cc1ccc2nc(C3CCN(CC4CCCC4)CC3)[nH]c(=O)c2c1,.
COc1ccc(N2C(=O)CS(=O)(=O)C23C(=O)N(Cc2ccccc2)c2ccccc23)cc1 (stereo unspecified),.
CC1=C[C@@H](CNS(=O)(=O)c2ccccc2)[C@H](C(C)C)C[C@H]1Cc1nnc(-c2ccncc2)o1,.
O=c1c2nc(-c3ccncc3)ccc2ncn1-c1ccccc1,.
O=C(NC1CCCC1)c1ccc(CSc2nc3cccnc3n2Cc2cccc(F)c2)cc1,.
CN(CC1CCOCC1)C(=O)NCc1ccc(F)cc1,.
CCCC1(CO)CCCN(Cc2cc(OC)c(OC)cc2F)C1 (stereo unspecified),.
COc1ccc(C(=O)N2CC(c3nnc(-c4ccc(C)cc4)o3)C3(CCOCC3)C2)cc1 (stereo unspecified),.
COc1ccc2nc(C[C@@H]3C[C@@H](C(C)C)[C@H](CNC4CCCCC4)C=C3C)[nH]c2c1,2.82µM
O=C(Nc1ccc(Cl)cc1F)c1cc(S(=O)(=O)NC2CCCCCC2)ccc1F,.
CCN1CCCC2(Cc3ccccc3CN(C(=O)CCCC(=O)O)C2)C1 (stereo unspecified),.
O=C(Cc1ccsc1)N1CCC2(CC1)CN(c1ccncn1)CC2CO (stereo unspecified),.
COc1ccc(OC)c(NC(=O)c2nnn3c2COC(c2ccc(Cl)cc2)C3)c1 (stereo unspecified),.
Cc1cc(C)c(S(=O)(=O)NCCn2c(C)cnc2C2CC2)c(C)c1,11µM
O=C(Cc1ccc(F)cc1)N1CCC(c2nn(-c3ccc(Cl)cc3)c(=O)[nH]2)CC1,.
CNc1ccc(-c2noc([C@@H]3CCCN3Cc3cccc(OC)c3)n2)cn1,.
COc1ccc(-c2ccc3ncc(Nc4ccc(C(N)=O)cc4)n3n2)cn1,.
CC1CCCCN1C(=O)CN1CCSc2ccccc21 (stereo unspecified),.
OC[C@]12CCCN[C@@H]1CCN(Cc1cccc(-c3ccccn3)c1)C2,.
Cn1cc(C2CCN(C(=O)c3sc(Cl)c(Cl)c3Cl)CC2)c2ccccc21,7.9µM
SMILES,Pf Dd2 inh
CCN1c2cc(C(=O)Nc3cc(OC)ccc3OC)ccc2C(=O)N2CCCCCC21 (stereo unspecified),.
COc1cccc(-n2c(SCC(=O)c3ccccc3)nc3c([nH]c4ccccc43)c2=O)c1,.
CC(=O)C1=C(c2ccc(Cl)c(Cl)c2)N(C(C)=O)n2cnnc2S1,1.12µM
COc1ccc(-c2nc(C(C)C)nc3c2CCN(C(=O)C2CC2)CC3)cc1,.
CN1C(=O)C2(CCN(Cc3ccc(C(F)(F)F)cc3)C2)c2ccccc21 (stereo unspecified),.
O=C(C[C@@H]1CCNC[C@@H]1Cc1cc(CSc2ccccc2)on1)NCc1cccnc1,.
CC1=C[C@@H](CNC(=O)C(C)(C)C)[C@H](C(C)C)C[C@H]1Cc1nnc(-c2ccccc2F)o1,.
COc1cccc(C(=O)N2CCn3c(nn(-c4ccc(C)cc4)c3=O)C2)c1,.
CS(=O)(=O)c1ccc(CN2CCCC(Cc3nc4ccccc4[nH]3)C2)cc1 (stereo unspecified),.
Cc1ccc(-n2nnnc2CNC(=O)c2ccccc2S(C)(=O)=O)cc1C,.
CC(C)NC(=O)c1ccc(CN2C(=O)NC3(CCS(=O)(=O)CC3)C2=O)cc1,.
O=C(Cc1ccccc1)N1CCC2(CC(c3cccnc3)=NO2)C1 (stereo unspecified),.
Cc1ccc(-c2ccc3nnc(CNC(=O)c4ccc(F)c(F)c4)n3n2)cc1C,.
COc1ccc(C2CC(=O)Nc3c2c(C)nn3-c2nc(C)cc(C)n2)c(OC)c1OC (stereo unspecified),.[0.594 µM]
COc1ccc(C(=O)N2CCC(Cn3c(C)cnc3C3CCC3)CC2)c(OC)c1,.
CCCCN(CCCC)CCCNC(=O)c1cc(-c2ccc(Cl)s2)nc2ccccc12,5.6µM
CN(CC1CCOCC1)C(=O)c1ccc(Br)o1,.
Cc1ccc(CCNC(=O)C2CCCN(c3nnc(C)c4c(C)n(-c5ccccc5)nc34)C2)cc1 (stereo unspecified),.[5.79 µM]
COc1cc(OC)c(Nc2c3c(nc4nc(-c5cccs5)nn24)CCCC3)cc1Cl,11µM
